Values joined by “and” are separate entries in the source; they are usually repeats but may differ in a detail not shown here. Identical values can stand only once. Hit rate of the full screen: of about 300,000 compounds, about 310 (0.1%) were called active. No stated cut-off is given here; in the data, active means fluorescence inhibition mostly above about 23% (no sharp cut-off); inactive means mostly below about 17%. This excerpt belongs to a sample that is enriched for actives.
test: hypoxia reporter signal reduction in M. tuberculosis – fluorescence, absorbance growth readout, primary screen (AID 1159583); conditions: M. tuberculosis hypoxia-regulated fluorescent reporter, stronger effect = higher value, concentration not given here; growth inhibition: measured here: M. tuberculosis growth (absorbance)

SMILES	fluorescence inhibition	growth inhibition
O=C(CCCC(=O)NN=Cc1ccccc1C(=O)O)NN=Cc1ccccc1C(=O)O	3.15% (inactive)	3.53%
CC(C)(C)OC(=O)NC(Cc1ccccc1)C(=O)NC(CO)C(O)C1CC1C(=O)NC1CC1 (stereo not given)	14.6% (inactive)	4.91%
O=C(Cc1cc(=O)[nH][nH]1)NN=Cc1ccccc1Cl	-6.7% (inactive)	3.17%
C[C@@]12CCC=CC1C(c1ccc(C(F)(F)F)cc1)N(Cc1ccccc1)C2=O (stereo not given in full)	11.1% (inactive)	10.9%
CC(Oc1ccccc1[N+](=O)[O-])C(=O)NN=Cc1ccoc1 (stereo not given)	-0.473% (inactive)	0.98%
CCOc1cccc(C=NN2C(C)CCCC2C)c1O (stereo not given)	-2.33% (inactive)	-0.595%
COC(=O)c1ccc2[nH]c(C(C)O)c(C(C)O)c2c1 (stereo not given)	-12.5% (inactive)	0.422%
CC(CC(O)(C=NO)c1ccccc1)=NO (stereo not given)	10% (inactive)	6.39%
COc1ccc2ccccc2c1C=NNC(=O)c1cccc(Br)c1	6.25% (inactive)	6.52%
CCCCNC(=O)CN1C(=O)NC(Cc2ccccc2)(Cc2ccccc2)C1=O	3.73% (inactive)	16.6%
O=C(O)c1cc(C(=O)O)cc(-c2ccc(C=c3sc4nc5ccccc5n4c3=O)o2)c1	9.74% (inactive)	9.98%
Cc1ccc(F)c(C2C3C=CCC[C@@]3(C)C(=O)N2Cc2ccccc2)c1 (stereo not given in full)	0.237% (inactive)	4.91%
COc1ccc(C2OCC3OC(O)C(NC(C)=O)C(O)C3O2)cc1 (stereo not given)	4.65% (inactive)	11.9%
[O-]C1=N[N+](=Cc2ccc(Cl)cc2)CC1	9.03% (inactive)	2.77%
NC(Cc1cccc2ccccc12)=NOC(=O)Cc1cccs1	2.6% (inactive)	4.27%
CCOc1ccc2c(c1)C(c1ccc(C)cc1)=NNC(c1ccc(C)cc1)=N2	21.9% (inactive)	10.8%
CCN1CC2C3C(=O)N(Cc4ccccc4)C(=O)C3[C@](CC)(C1=O)N2C(=O)c1ccc(Br)cc1 (stereo not given in full)	6.17% (inactive)	7.16%
O=C(NN=Cc1c[nH]c2ccccc12)c1cc2ccccc2o1	0.899% (inactive)	8.76%
CCc1ccc(S(=O)(=O)NN=Cc2ccc3c(c2)OCO3)cc1	1.76% (inactive)	-2.08%
CCc1ccc(C=NNC(=O)c2ccccn2)cc1	9.62% (inactive)	15.4%
N#Cc1ccc(OCC(=O)NN=CC2CC=CCC2)cc1 (stereo not given)	15.6% (inactive)	1.47%
CC1(C)CC(=O)CC(=NNC(=O)C2CC2c2ccccc2)C1 (stereo not given)	-1.34% (inactive)	15.1%
CC(=NO)C(C)(C)Nc1cccc(F)c1	-1.15% (inactive)	4.49%

SMILES	fluorescence inhibition	growth inhibition
Cc1ccc(C=NN(C)S(=O)(=O)c2ccc(C)cc2)cc1	-1.94% (inactive)	-2.51%
COc1ccc(CNC(=O)C2CC=CC3CCN(C4CC4)C(=O)C32)cc1 (stereo not given)	19.3% (inactive)	20.6%
CCCN(CCC)Cc1c(C(=O)NN=Cc2c[nH]c3ccccc23)nnn1-c1nonc1N	-3.6% (inactive)	2.65%
CCN1C(=O)C2C(c3ccc(-c4cccc(Cl)c4)cc3)N[C@@](C)(C(=O)OC)C2C1=O (stereo not given in full)	8.93% (inactive)	17.5%
Cc1ccccc1CN1C(=O)C(C)SC1=NN=Cc1ccco1 (stereo not given)	7.25% (inactive)	1.63%
Cc1cc(C=NO)c(C)n1-c1ccccc1	10.5% (inactive)	1.78%
OCC1OC(O)C(O)C1O (stereo not given)	1.54% (inactive)	-8.94%
Cc1sc2nc(C)n(N=Cc3ccc(O)cc3)c(=O)c2c1C	8.51% (inactive)	1.4%
NC(=NOC(=O)c1ccc2c(c1)OCO2)c1ccc([N+](=O)[O-])cc1	3.03% (inactive)	4.61%
Cc1cc(C(=O)NN=Cc2ccc3ccccc3c2)n[nH]1	7.06% (inactive)	-3.88%
O=C(Cc1cccs1)NN=C/C=C/c1ccco1	8.6% (inactive)	14.2%
CCOC(=O)C1C2COc3cc(OC)ccc3C2N2C(=O)N(c3ccc(Cl)cc3)C(=O)[C@]12C (stereo not given in full)	-4.96% (inactive) and 1.79% (inactive)	2.67% and 0.308%
CCOC(=O)C1=C(N)n2c(sc(=Cc3ccco3)c2=O)=C(C(=O)OC)C1c1ccco1 (stereo not given)	-1.95% (inactive)	-7.35%
Cc1cc(C)nc(N=C(N)C2=C(O)CC(C)(C)CC2=O)n1	8.68% (inactive)	10.4%
Cc1ccc(S(=O)(=O)N(C)CC(=O)NN=Cc2ccc(C)o2)cc1	-4.3% (inactive)	1.08%
O=C(NN=Cc1c[nH]c2ccccc12)c1[nH]c2ccc(Br)cc2c1-c1ccccc1	4.24% (inactive)	-6.01%
CC1CC2C3CCC4=CC(=O)C=C[C@]4(C)[C@@]3(F)C(O)C[C@]2(C)C1C(=O)CO (stereo not given in full)	-3.35% (inactive)	0.308%
COc1ccc(Cl)cc1C(=O)NN=Cc1ccc(N2CCOCC2)cc1	-1.94% (inactive)	6.35%
O=C(NC1CCCCC1)C1CC=CC2CCN(C3CCCCC3)C(=O)C21 (stereo not given)	8% (inactive)	14.6%
CC=CC=CC(=O)Nc1cccc(C2=NOC3(C2)CC(C(N)=O)N(C(=O)c2ccccc2C(=O)c2ccccc2)C3)c1 (stereo not given)	-0.767% (inactive)	8.5%
Cc1ccc(C=NNC(=O)CSc2nc3ccccc3n2C)s1	13.6% (inactive)	0.932%
CCOC(=O)c1cc(C)sc1N=CC1C(=O)CC(C)(C)CC1=O	5.08% (inactive)	4.24%

Source: PubChem BioAssay AID1159583 (ICCB-Longwood Screening Facility, Harvard Medical School, 2016)
